# Results taken from PubChem BioAssay (NCATS).
# Inconclusive results are not listed. A number with no mark means an inactive call. Calls of active or inactive are those of the source. The call rests on the fitted dose curve; in most records, active means well fitted cell-killing curve with a large enough effect; inconclusive means small, poorly fitted or top-dose-only effect; inactive means no such curve, though single readings can be large or run the other way.
# Experiment: qHTS of pediatric cancer cell lines to identify multiple opportunities for drug repurposing: Primary screen for SJ-GBM2 cells (AID 1347091)
# Details: SJ-GBM2 viability, CellTiter-Glo luminescence, 48 h; series mostly up to 46 µM; activity change, negative = cytotoxic: at the top concentration
# Excerpt: Drug repurposing or repositioning has been offered as a strategy for drug development in oncology programs. This approach has special potential for childhood cancers and other rare or orphan diseases, where the expected return on new drug development has been a disincentive to pharmaceuticals.
# In this project we exploit the poly-pharmacology of drugs to discover new indications via phenotypic screening of a panel of 19 well-characterized cell lines derived from solid tumors seen in children and adolescents. The goal is to identify approved drugs with previously unrecognized anticancer properties that has the potential to reveal new mechanisms and biological processes involved in carcinogenesis or drug resistance. We employed a titration-based paradigm (quantitative high-throughput screening or qHTS), where all compounds were tested at multiple concentrations for their effect on cell viability. Concentration-response curves (CRCs) were derived directly from the primary screen, and both potency and efficacy values were used to identify compounds with robust bioactivity profiles. We screened the NIH Chemical Genomics Center (NCGC) Pharmaceutical Collection (NPC) and Mechanism Interrogation Plate (MIPE) small molecule collections of approved and investigational compounds against these cell lines; and measured metabolically active cells after 48 hours of compound treatment as a proxy for cell viability.
# Assay Submitter: Nathalia J. Martinez, National Center for Advancing Translational Sciences, National Institutes of Health, Rockville, MD, USA; email: natalia.martinez@nih.gov
# [1] Shen, M et al. Quantitative high-throughput phenotypic screening of pediatric cancer cell lines identifies multiple opportunities for drug repurposing. Oncotarget 2017 Dec 19;9(4):4758-4772. PMID 29435139.
# The cells were obtained from University of North Carolina (UNC), Pediatric Preclinical Testing Program (PPT), and Coriell Institute (CI).
# qHTS cell viability assay:
# Cells were assayed in growth media at a density of 500-1,000 cells/well. Five microliters of cells were dispensed into 1,536-well, white, solid-bottom, TC-treated plates (Greiner Bio One) using a multidrop dispenser and incubated at 37 degrees C, 5% CO2, under a humidified atmosphere for 5 hours. Twenty-three nanoliters of compounds and controls (neutral control DMSO or positive control bortezomib at final concentration of 2.3 µM) were subsequently transferred by Kalypsys pintool. For primary screens, the MIPE collection was tested at 11-point dilutions (final concentrations range from 0.78 nM to 46 µM) and the NPC collection at 8-point dilutions (final concentrations range from 0.59 nM to 46 µM). Compounds tested in follow-up screens were assayed at 11-point dilutions. Cells were incubated for 48 hours, followed by addition of 3 uL of CellTiter-Glo (Promega). After a 15 min incubation at room temperature, samples were analyzed for luminescence intensity using a ViewLux High-throughput CCD imager equipped with clear filters.
# Potency means the concentration at half of the fitted maximal effect.
SMILES,"activity change, negative = cytotoxic",Potency
NC1[C@H]2CN(c3nc4c(cc3F)c(=O)c(C(=O)O)cn4-c3ccc(F)cc3F)C[C@@H]12 (stereo not given in full),51.2%,
CC1CC(OC(=O)C(O)c2ccccc2)CC(C)(C)N1C (stereo not given),17.9%,
CCCOC(=O)c1ccccc1,24.7%,
CCC(=O)Nc1ccc(O)cc1,16.4%,
C/C(=C(\CCOP(=O)(O)O)SC(=O)c1ccccc1)N(C=O)Cc1cnc(C)nc1N,25.6% [at 4.84 µM],
CCOc1ccc2ccccc2c1C(=O)N[C@@H]1C(=O)N2[C@@H]1SC(C)(C)[C@@H]2C(=O)O,16.4%,
Nc1ccc(S(=O)(=O)Nc2ccccc2)cc1,20.7%,
c1ccc2c(CC3=NCCN3)cccc2c1,9.23%,
NC(N)=NCCC[C@H](N)C(=O)O,11.2% [at 4.84 µM],
CC[C@H]1CN2CCc3cc(OC)c(OC)cc3[C@@H]2C[C@@H]1C[C@H]1NCCc2cc(OC)c(OC)cc21,,0.237 µM (active)
CO/N=C(\C(=O)N[C@@H]1C(=O)N2C(C(=O)O)=C(CSc3nc(=O)c(O)nn3C)CS[C@H]12)c1csc(N)n1,13%,
O=C(CCCN1CCN(c2ccccn2)CC1)c1ccc(F)cc1,6.47%,
NCCNCCNCCN,20.1%,
CCCCC/C(C=O)=C\c1ccccc1,8.58%,
O=C(O)CC(O)C(=O)O (stereo not given),17.1%,
CC1(C)Oc2ccc(C#N)cc2[C@@H](N2CCCC2=O)[C@@H]1O,6.54%,
COc1ccc2cc1Oc1cc3c(cc1OC)CC[N+](C)(C)[C@H]3Cc1ccc(cc1)Oc1c(OC)c(OC)cc3c1[C@@H](C2)[N+](C)(C)CC3,28.4%,
CCN(CC)C(C)CN1c2ccccc2Sc2ccccc21 (stereo not given),21.3%,
CCN(CC)CCNC(=O)c1c(C)[nH]c(/C=C2\C(=O)Nc3ccc(F)cc32)c1C,,11.9 µM (active)
CCCn1cnc2c1c(=O)n(CCCCC(C)=O)c(=O)n2C,19.2%,

SMILES,"activity change, negative = cytotoxic",Potency
c1ccc(CN(CC2=NCCN2)c2ccccc2)cc1,1.9%,
CS(=O)(=O)c1ccc([C@@H](O)[C@@H](CF)NC(=O)C(Cl)Cl)cc1,100%,
CNCC(O)c1ccc(O)c(O)c1 (stereo not given),27.6%,
Oc1cccc(O)c1,23.8%,
CC(CN1c2ccccc2Sc2ccccc21)N(C)C (stereo not given),-15.4%,
O=C1O[C@H]([C@@H](O)CO)C(O)=C1O,15%,
O=C(O)Cc1sc(-c2ccccc2)nc1-c1ccc(Cl)cc1,14.1%,
O=S(=O)(O)NC1CCCCC1,15.8%,
O=C1NS(=O)(=O)c2ccccc21,13%,
C#CCN(C)Cc1ccccc1,32%,
CCCCCCCCCCCCCCCCCCOCC(O)CO (stereo not given),21.9%,
OCC(O)CN1CCN(c2ccccc2)CC1 (stereo not given),-10.6%,
C[C@H](N)[C@H](O)c1cccc(O)c1,20.9%,
[Cl][In]([Cl])[Cl],35.6% [at 92.7 µM],
COC(=O)C1=C(C)NC(C)=C(C(=O)OC)C1c1ccccc1[N+](=O)[O-],-7.29%,
O=C(O)[C@H](O)c1ccccc1,32.5%,
CN(C)CCCN1c2ccccc2CCc2ccccc21,-17.6%,
CC1=C(C/C=C(\C)CCC[C@H](C)CCC[C@H](C)CCCC(C)C)C(=O)c2ccccc2C1=O,21.4%,
O=C(O)c1ccccn1,12.5%,
OCC(CO)N[C@H]1C[C@](O)(CO)[C@@H](O)[C@H](O)[C@H]1O,2.67%,
